# Source: PubChem (National Center for Advancing Translational Sciences (NCATS))
# Marburg entry inh – blocks Marburg virus binding to or entry into cells; Potency, µM (highest dose often 37.8 µM), inactives show at the top dose activity change, negative = inhibition, most hits filed as inhibitors; Marburg virus pseudotyped entry inhibition, cell reporter; 1.8% of 300,000 active; AID 540276; calls by dose curve; tested in HEK293 cells; note: potency is the fitted concentration of half-maximal effect; % is set by controls: 0 for no effect and ±100 for the full control effect
# Pf growth 96h – P. falciparum growth inhibition at 96 hour, primary screen for plastid delayed-death inhibitors; 6.9% of 320,000 active; P. falciparum luciferase reporter growth, 96 h; AID 504834; Potency, µM (top dose mostly 28.7 µM), without a hit: top-dose activity change, negative = inhibition, usual class: inhibitors; note: potency is the fitted concentration of half-maximal effect; % is set by controls: 0 for no effect and ±100 for the full control effect
#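 P. falciparum expressing integrated firefly luciferase grown in erythrocytes (2% hematocrit, 0.05% parasitemia final) with compounds for 96 hours at 37 C, 5% CO2. Growth inhibition read as loss of luminescence after adding luciferase detection reagent.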
# Pf growth 48h – inhibits P. falciparum growth in the first generation, 48 h; AID 504832; P. falciparum luciferase growth in erythrocytes, 48 h; Potency, µM (series often up to 28.7 µM), for inactives: at the top dose activity change, negative = inhibition, actives largely listed as inhibitors; 5.9% of 310,000 active; note: potency is the fitted concentration of half-maximal effect; % is set by controls: 0 for no effect and ±100 for the full control effect
#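 Luciferase-expressing P. falciparum in infected erythrocytes (2% hematocrit, 0.1% parasitemia final) in RPMI 1640/0.5% Albumax were exposed to compound for 48 hours at 37 C, 5% CO2; growth read as luminescence.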
# CHX counter – counter-screen hit for Shiga toxin inhibitors, cycloheximide; 12% of 300,000 active; cell reporter, cycloheximide protein synthesis inhibition counterscreen; max response, %; in the data active = max response mostly above about 13%, no sharp cut-off; inactive = mostly below about 14%; note: read at 38.3 µM for the half of the compounds with a filed dose; 0% is about no effect
# Shiga toxin inh – Shiga toxin inhibition; Vero cells, Shiga toxin protein synthesis inhibition reporter; inhibition, % at 38.7 µM; 9.2% of 290,000 active; AID 2315; in the data active = inhibition mostly above about 28%, no sharp cut-off; inactive = mostly below about 43%; note: 0% is about no effect
# Lassa entry inh – inhibitors of Lassa virus binding or cell entry. 1.2% of 300,000 active. Lassa virus pseudotype entry inhibition, cell reporter. Potency, µM (titrated, usually from 37.9 µM), for the others: top-dose activity change, negative = inhibition, actives largely listed as inhibitors. AID 540256; calls by dose curve; tested in HEK293 cells; note: potency is the fitted concentration of half-maximal effect; % is set by controls: 0 for no effect and ±100 for the full control effect; nearly all actives have a fitted effect of over 50% in size
# The depositor's hits bear a star; ? = inconclusive; . = not tested or not shown; [ ] = remark or other dose. Only some compounds are listed: those with a hit (about 19% of all), similar ones and a draw of the others. Unless noted, calls come from the whole dose curve; as a rule, active = well fitted inhibition curve with a large enough effect; inconclusive = small, poorly fitted or top-dose-only effect, or another doubt; inactive = no such curve, though single readings can be large or run the other way.
SMILES,Marburg entry inh,Pf growth 96h,Pf growth 48h,CHX counter,Shiga toxin inh,Lassa entry inh
COc1ccc(N2CCN(C(=O)c3ccc(OCc4c(C)noc4C)c(OC)c3)CC2)cc1,?,31%,-3%,-3,7,-7%
O=c1[nH]c2cc3c(cc2cc1CN(Cc1cccs1)Cc1nnnn1Cc1ccco1)OCCO3,?,12µM*,?,-4,12,?
COc1ccnc(N=CNOCc2ccc(C)cc2)c1C#N,?,-14%,.,-2,22,?
CCOc1ccc(C(=O)NCC(=O)OCC(=O)NC2CCCC2)cc1,-23%[46.1 µM],18%,3%,-2,17,3%
COc1ccc(-c2ccc(C(=O)O)c(=O)[nH]2)cc1,?,70%,71%,-1,-11,?
CN(C)C(CNC(=O)c1cc2ccccc2oc1=O)c1ccccc1 (centres undefined),-1%[46.1 µM],35%,26%,27*,90*,-19%
CCOC(=O)C(NC(C)=O)C(O)c1ccc([N+](=O)[O-])cc1 (centres undefined),1%[46.1 µM],?,-6%,6,-8,-1%[46.1 µM]
CCOc1ccc(Nc2ncnc3c2cnn3C)cc1,12%[46.1 µM],-8%,19%,16*,20,-9%[46.1 µM]
CCCCNc1c(-c2cccc(SC3CCCCC3)c2)nc2ccc(Cl)cn12,.,?,10µM*,.,.,.
CCC(C)c1ccc(NC(=S)NC2CCN(Cc3ccccc3)CC2)cc1 (centres undefined),11µM*,?,?,-6,-8,?
Nc1nc(-c2ccc3c(c2)CCCC3)cs1,?,346%,354%,36*,93*,?
CCOc1ccc(Cc2nn[nH]n2)cc1,-28%,-6%,16%,-4,-17,10%
CCN(CC(=O)Nc1ccc(NC(C)=O)cc1)C(=O)c1cccc(S(=O)(=O)N2c3ccccc3CC2C)c1 (centres undefined),6%[46.1 µM],?,?,.,.,?
[Cl-].[Cl-].[Hg+2],.,2.4µM*,2.1µM*,.,.,.
Cc1ccc(C(=O)c2coc3ccc(OCC(=O)O)cc23)cc1,15%[46.1 µM],.,6%,22*,35*,0%
N#C/C(C(=O)N1CCOCC1)=C1/SC=C(c2ccccc2)N1c1ccccc1,-5%,.,.,.,.,.
CCOC(=O)N/N=C/c1c(C)nn(-c2cccc(C(F)(F)F)c2)c1Cl,?,1.5µM*,2.1µM*,13*,35,7.1µM*
O=C(NNC(=O)c1cccs1)c1ccncc1,20%[46.1 µM],10%,-3%,16,-12,-2%
Clc1c(-c2ccccc2)nc2ccccn12,?,16%,127%,21*,37,-27%[46.1 µM]
O=C1C=C(NCC2CCCO2)CC(c2ccccc2)C1 (centres undefined),7%,48%,-6%,-6,-15,13%
CC(C)Cc1cc(C(=O)NCc2cccnc2)no1,.,15%,.,25*,13,.
CCC(CC)C(=O)c1c[nH]c(C(=O)NCc2cccs2)c1,-13%[46.1 µM],0%,-11%,1,10,2.5µM*
CCOC(=O)c1c(N)sc(C(O)(C(F)(F)F)C(F)(F)F)c1-c1ccc(F)cc1,2%,7%,55%,10,-10,-3%
C[C@@H]1CC2OC(=O)[C@@]3(C)C(=O)CC[C@@](C)(C23)[C@@]1(O)CCc1ccoc1 (some centres undefined),?,40%,4%,26*,-4,-21%[46.1 µM]
CCOc1ccc(Cc2c(Cl)nc(N)nc2Cl)cc1,-5%,?,?,0,5,9%
Cc1ccc(-c2cc(C(=O)NCCCN3CCOCC3)c3ccccc3n2)cc1,-7%,?,?,.,.,14%
Clc1ccccc1Cn1nnc(-c2ccccc2)n1,?,27%,?,53*,105*,15%
CCN(Cc1nc2ccccc2c(=O)[nH]1)C(=O)c1cc(C2CC2)nn1-c1ccccc1,.,9.3µM*,?,.,.,.
O=C(NC(=S)NCc1cccnc1)c1cc2ccccc2o1,?,?,13%,30*,30,?
Cc1ccc2c(c1)c1c(n2CC(O)Cn2nc(C)c(Br)c2C)C(=O)CCC1 (centres undefined),?,38%,-2%,-2,2,7%
